Common to all, as to conditions: mRNA level, 48 h; actives raise or lower the signal
Read-out in experiment [1]: Nuclear factor NF-kappa-B p105 subunit (Homo sapiens) (UniProt P19838)
As to the kind of experiment: LTEA_HepaRG_NFKB1: Life Technologies and Expression Analysis (LTEA) Assay for Nuclear Factor Kappa B Subunit 1 (NFKB1) using HepaRG (AID 2283521). The method in brief: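 Differentiated human HepaRG cells in serum-free induction medium with 0.5% DMSO were exposed for 48 h to eight half-log concentrations, top 100 uM, in duplicate. NFKB1 mRNA measured by Fluidigm TaqMan qRT-PCR, normalised to ACTB, GAPDH and POLR2A; bidirectional fit versus DMSO.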

Read-out in experiment [2]: Protein phosphatase 2A (PPP2R4), PTPA (gene 5524)
In words: LTEA_HepaRG_PPP2R4: Life Technologies and Expression Analysis (LTEA) Assay for Protein phosphatase 2A (PPP2R4) using HepaRG (AID 2283522). The gist of the method:
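Using HepaRG cultures maintained in 0.5% DMSO, chemicals are tested 48 h at up to 100 uM in duplicate. Induction or suppression of PPP2R4 mRNA, measured by qRT-PCR, is fitted bidirectionally against the vehicle baseline.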

Read-out in experiment [3]: Phosphatase and tensin (PTEN), PTEN (gene 5728)
As to the kind of experiment: LTEA_HepaRG_PTEN: Life Technologies and Expression Analysis (LTEA) Assay for Phosphatase and tensin (PTEN) using HepaRG (AID 2283523). The gist of the method:
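Read-out: TaqMan qRT-PCR of PTEN transcript, normalized to three housekeeping genes, fitted in both directions against 0.5% DMSO. Differentiated human HepaRG cultures received chemicals for 48 h, eight-point half-log series topping at 100 uM.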

Read-out in experiment [4]: solute carrier (SLC22A1), SLC22A1 (gene 6580)
As to the kind of experiment: LTEA_HepaRG_SLC22A1: Life Technologies and Expression Analysis (LTEA) Assay for solute carrier (SLC22A1) using HepaRG (AID 2283524). The gist of the method:
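Transcript level of SLC22A1 quantified by qRT-PCR (normalized to three housekeeping genes) after 48 h chemical exposure of HepaRG cells, eight concentrations up to 100 µM, half-log steps, 0.5% DMSO vehicle. Gain or loss relative to DMSO fitted bidirectionally.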

Read-out in experiment [5]: Pyruvate Dehydrogenase Kinase 4 (PDK4), PDK4 (gene 5166)
In words: LTEA_HepaRG_PDK4: Life Technologies and Expression Analysis (LTEA) Assay for Pyruvate Dehydrogenase Kinase 4 (PDK4) using HepaRG (AID 2283525). The gist of the method:
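Readout is qRT-PCR of PDK4 transcript, normalized to three housekeeping genes, with bidirectional fitting against 0.5% DMSO vehicle. Differentiated HepaRG cells were treated 48 h in serum-free induction medium, duplicate wells, eight-point half-log series topping at 100 uM.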

Read-out in experiment [6]: NAD(P)H dehydrogenase [quinone] 1 (NQO1), NQO1 (gene 1728)
As to the kind of experiment: LTEA_HepaRG_NQO1: Life Technologies and Expression Analysis (LTEA) Assay for NAD(P)H dehydrogenase [quinone] 1 (NQO1) using HepaRG (AID 2283526). The gist of the method: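 In this assay, gene expression is read by qRT-PCR after 48 h exposure of HepaRG cells to eight concentrations (max 100 uM, half-log) in 0.5% DMSO. Each chemical runs in duplicate, and activity is scored relative to vehicle.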

Read-out in experiment [7]: Nuclear factor erythroid 2-related factor 2 (Homo sapiens) (UniProt Q16236)
In words: LTEA_HepaRG_NFE2L2: Life Technologies and Expression Analysis (LTEA) Assay for Nuclear factor erythroid 2-related factor 2 (NFE2L2) Transcription Factor using HepaRG (AID 2283527).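 Note: TaqMan qRT-PCR transcript level normalised to ACTB GAPDH and POLR2A housekeeping genes.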 The method in brief:
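NFE2L2 transcript level was read by qRT-PCR (housekeeping ACTB/GAPDH/POLR2A normalisation) after 48 h chemical treatment of HepaRG in serum-free induction medium. Duplicate 8-point half-log curves, top 100 uM, 0.5% DMSO vehicle; up- or down-regulation fitted against vehicle.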

Read-out in experiment [8]: succinate dehydrogenase complex iron sulfur subunit B (SDHB), SDHB (gene 6390)
In words: LTEA_HepaRG_SDHB: Life Technologies and Expression Analysis (LTEA) Assay for succinate dehydrogenase complex iron sulfur subunit B (SDHB) using HepaRG (AID 2283528). The gist of the method: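 HepaRG cells (~100,000/well, plated 48 h) exposed in duplicate for 48 h in serum-free induction medium to 8-point half-log series from 100 uM in 0.5% DMSO; mRNA by qRT-PCR normalised to ACTB, GAPDH, POLR2A; bidirectional fit versus DMSO.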

Read-out in experiment [9]: Signal transducer and activator of transcription 3 (Homo sapiens) (UniProt P40763)
In words: LTEA_HepaRG_STAT3: Life Technologies and Expression Analysis (LTEA) Assay for Signal transducer and activator of transcription (STAT3) using HepaRG (AID 2283529). The gist of the method:
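STAT3 transcript quantified by qRT-PCR against three housekeeping genes (ACTB, GAPDH, POLR2A), fitted both directions relative to DMSO. HepaRG cultures exposed 48 h to eight half-log concentrations, top 100 uM, 0.5% DMSO, serum-free induction medium.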

Read-out in experiment [10]: solute carrier (SLCO1B1), SLCO1B1 (gene 10599)
In words: LTEA_HepaRG_SLCO1B1: Life Technologies and Expression Analysis (LTEA) Assay for solute carrier (SLCO1B1) using HepaRG (AID 2283530). The method in brief: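 SLCO1B1 transcript levels were quantified by TaqMan qRT-PCR using three housekeeping genes for normalization. This followed 48 h chemical exposure (100 uM top, half-log, 8 points, 0.5% DMSO) of HepaRG liver cells, with gain or loss fitted relative to DMSO.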

Read-out in experiment [11]: sulfotransferase 2A1 (SULT2A1), SULT2A1 (gene 6822)
As to the kind of experiment: LTEA_HepaRG_SULT2A1: Life Technologies and Expression Analysis (LTEA) Assay for sulfotransferase 2A1 (SULT2A1) using HepaRG (AID 2283531). The gist of the method: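 Expression change of SULT2A1, by qRT-PCR with three housekeeping-gene normalization, was scored bidirectionally versus DMSO. Cells: differentiated HepaRG, dosed in duplicate for 48 h across 8 points, highest 100 µM, half-log dilution, 0.5% DMSO.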

Read-out in experiment [12]: Transforming Growth Factor (TGFA), TGFA (gene 7039)
As to the kind of experiment: LTEA_HepaRG_TGFA: Life Technologies and Expression Analysis (LTEA) Assay for Transforming Growth Factor (TGFA) using HepaRG (AID 2283532). The gist of the method:
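TGFA transcript quantified by qRT-PCR (Fluidigm arrays) against three housekeeping genes, after 48 hours chemical treatment of HepaRG cells. Top concentration 100 uM with half-log dilutions, 8 points, duplicates, 0.5% DMSO.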

Read-out in experiment [13]: Transforming Growth Factor (TGFB1), TGFB1 (gene 7040)
In words: LTEA_HepaRG_TGFB1: Life Technologies and Expression Analysis (LTEA) Assay for Transforming Growth Factor (TGFB1) Transporter using HepaRG (AID 2283533). The method in brief: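 TGFB1 transcript measured by qRT-PCR with normalisation to three housekeeping genes (ACTB, GAPDH, POLR2A); human HepaRG line treated in duplicate for 48 hr with an 8-point series topping at 100 uM, 0.5% DMSO vehicle, bidirectionally fitted.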

Read-out in another experiment: TIMP1, TIMP1 (gene 7076)
As to the kind of experiment: LTEA_HepaRG_TIMP1: Life Technologies and Expression Analysis (LTEA) Assay for TIMP1 using HepaRG (AID 2283534). The method in brief: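 Bidirectional change in TIMP1 transcript versus 0.5% DMSO, measured by TaqMan qRT-PCR with three housekeeping genes for normalization. HepaRG human liver cells dosed 48 h in duplicate, top concentration 100 uM with half-log dilutions.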

Read-out in experiment [14]: Tumor necrosis factor receptor 1 (TNFRSF1A), TNFRSF1A (gene 7132)
In words: LTEA_HepaRG_TNFRSF1A: Life Technologies and Expression Analysis (LTEA) Assay for Tumor necrosis factor receptor 1 (TNFRSF1A) using HepaRG (AID 2283535). The gist of the method: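 mRNA measured by qRT-PCR (TaqMan, Fluidigm arrays) against ACTB/GAPDH/POLR2A housekeepers after 48 h chemical exposure of HepaRG cells. Top concentration 100 uM, half-log 8-point series, duplicates; vehicle 0.5% DMSO, both fit directions.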

Read-out in experiment [15]: Thyroid Hormone Responsive (THRSP), THRSP (gene 7069)
In words: LTEA_HepaRG_THRSP: Life Technologies and Expression Analysis (LTEA) Assay for Thyroid Hormone Responsive (THRSP) using HepaRG (AID 2283536). The gist of the method: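 THRSP transcript quantified by Fluidigm qRT-PCR against three housekeeping genes after 48 h chemical exposure of HepaRG cells in serum-free induction medium; eight-point half-log series, top 100 uM, 0.5% DMSO vehicle, duplicate wells.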

Read-out in experiment [16]: Cellular tumor antigen p53 (Homo sapiens) (UniProt P04637)
In words: LTEA_HepaRG_TP53: Life Technologies and Expression Analysis (LTEA) Assay for Tumor Protein P53 (TP53) using HepaRG (AID 2283537). The gist of the method:
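Differentiated HepaRG cells in serum-free induction medium exposed 48 h in duplicate to 8 half-log concentrations, top 100 uM, 0.5% DMSO. TP53 mRNA by TaqMan qRT-PCR (Fluidigm), normalized to ACTB, GAPDH, POLR2A; fitted bidirectionally versus DMSO.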

Read-out in experiment [17]: UDP glucuronosyltransferase (UGT1A1), UGT1A1 (gene 54658)
As to the kind of experiment: LTEA_HepaRG_UGT1A1: Life Technologies and Expression Analysis (LTEA) Assay for UDP glucuronosyltransferase (UGT1A1) using HepaRG (AID 2283538). The gist of the method:
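mRNA induction or loss of UGT1A1, by TaqMan qRT-PCR, in duplicate HepaRG wells after 48 h exposure to half-log dilutions topping at 100 uM; DMSO (0.5%) served as baseline.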

Read-out in experiment [18]: UDP glucuronosyltransferase (UGT1A6), UGT1A6 (gene 54578)
As to the kind of experiment: LTEA_HepaRG_UGT1A6: Life Technologies and Expression Analysis (LTEA) Assay for UDP glucuronosyltransferase (UGT1A6) using HepaRG (AID 2283539). The gist of the method:
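Expression was quantified by TaqMan qRT-PCR on Fluidigm arrays with ACTB/GAPDH/POLR2A normalization and bidirectional fitting against 0.5% DMSO. HepaRG cells (~100,000/well) were treated in duplicate for 48 h at eight half-log concentrations up to 100 uM in serum-free induction medium.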

Read-out in experiment [19]: X-box binding protein 1 (XBP1), XBP1 (gene 7494)
As to the kind of experiment: LTEA_HepaRG_XBP1: Life Technologies and Expression Analysis (LTEA) Assay for X-box binding protein 1 (XBP1) using HepaRG (AID 2283540). The gist of the method: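 XBP1 transcript by qRT-PCR (housekeeping-normalized: ACTB, GAPDH, POLR2A) after 48 h chemical treatment of HepaRG cells, 8-point half-log series topping at 100 uM, vehicle 0.5% DMSO. Gain and loss of signal fitted relative to DMSO.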

Each structure is given as a SMILES string. Active and inactive are the calls of the source. Rule for the calls: active = hit-call score of the fitted dose curve at least 0.9, where 1 is the maximum; inactive = score below 0.9.

Sequence of Signal transducer and activator of transcription 3 (Homo sapiens) (P40763 whole entry, looked up): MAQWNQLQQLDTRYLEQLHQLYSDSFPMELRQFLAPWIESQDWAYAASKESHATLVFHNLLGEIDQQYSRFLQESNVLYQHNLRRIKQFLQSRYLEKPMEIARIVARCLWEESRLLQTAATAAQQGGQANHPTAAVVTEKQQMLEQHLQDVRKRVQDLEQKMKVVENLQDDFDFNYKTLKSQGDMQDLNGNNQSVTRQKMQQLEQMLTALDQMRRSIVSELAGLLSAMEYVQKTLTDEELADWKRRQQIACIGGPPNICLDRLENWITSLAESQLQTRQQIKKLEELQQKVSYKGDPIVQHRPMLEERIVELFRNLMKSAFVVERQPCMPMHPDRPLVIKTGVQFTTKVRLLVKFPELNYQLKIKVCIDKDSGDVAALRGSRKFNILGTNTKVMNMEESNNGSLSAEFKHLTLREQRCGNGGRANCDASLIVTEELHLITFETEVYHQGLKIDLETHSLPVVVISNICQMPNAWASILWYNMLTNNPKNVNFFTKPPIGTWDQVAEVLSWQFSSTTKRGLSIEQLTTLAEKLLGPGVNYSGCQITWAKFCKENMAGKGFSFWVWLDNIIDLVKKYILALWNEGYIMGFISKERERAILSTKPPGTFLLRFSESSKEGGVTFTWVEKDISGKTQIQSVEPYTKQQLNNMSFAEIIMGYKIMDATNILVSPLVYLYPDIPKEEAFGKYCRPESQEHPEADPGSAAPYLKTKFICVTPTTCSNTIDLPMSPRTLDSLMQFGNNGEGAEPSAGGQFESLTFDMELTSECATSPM
Sequence of Nuclear factor erythroid 2-related factor 2 (Homo sapiens) (Q16236 whole entry, looked up): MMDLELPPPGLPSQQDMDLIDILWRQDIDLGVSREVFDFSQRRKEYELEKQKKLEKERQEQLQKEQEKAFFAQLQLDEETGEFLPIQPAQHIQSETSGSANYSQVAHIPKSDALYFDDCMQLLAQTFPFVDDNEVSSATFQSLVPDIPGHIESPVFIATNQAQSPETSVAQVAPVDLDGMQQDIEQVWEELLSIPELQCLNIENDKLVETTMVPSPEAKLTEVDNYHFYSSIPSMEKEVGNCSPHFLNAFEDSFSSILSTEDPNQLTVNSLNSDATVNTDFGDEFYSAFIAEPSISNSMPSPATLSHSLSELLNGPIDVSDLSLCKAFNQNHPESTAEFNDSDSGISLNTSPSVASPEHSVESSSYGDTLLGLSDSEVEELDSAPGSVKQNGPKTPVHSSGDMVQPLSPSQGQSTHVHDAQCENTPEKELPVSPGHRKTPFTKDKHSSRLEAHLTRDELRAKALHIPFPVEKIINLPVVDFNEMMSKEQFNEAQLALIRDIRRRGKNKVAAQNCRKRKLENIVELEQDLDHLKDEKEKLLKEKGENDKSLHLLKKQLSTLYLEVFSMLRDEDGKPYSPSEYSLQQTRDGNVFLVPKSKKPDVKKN
Sequence of Cellular tumor antigen p53 (Homo sapiens) (P04637 whole entry, looked up): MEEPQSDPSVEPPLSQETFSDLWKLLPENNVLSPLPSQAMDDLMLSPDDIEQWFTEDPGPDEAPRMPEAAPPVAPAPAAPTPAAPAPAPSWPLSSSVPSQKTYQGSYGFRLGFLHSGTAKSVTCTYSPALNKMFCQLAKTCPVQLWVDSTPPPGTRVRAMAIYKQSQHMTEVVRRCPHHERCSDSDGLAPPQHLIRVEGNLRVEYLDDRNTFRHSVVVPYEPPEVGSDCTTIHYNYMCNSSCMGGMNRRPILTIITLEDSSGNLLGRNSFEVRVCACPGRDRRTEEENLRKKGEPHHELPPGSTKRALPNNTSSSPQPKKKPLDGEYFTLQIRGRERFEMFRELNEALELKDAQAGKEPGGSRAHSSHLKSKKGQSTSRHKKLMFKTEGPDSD
Sequence of Nuclear factor NF-kappa-B p105 subunit (Homo sapiens) (P19838 whole entry, looked up): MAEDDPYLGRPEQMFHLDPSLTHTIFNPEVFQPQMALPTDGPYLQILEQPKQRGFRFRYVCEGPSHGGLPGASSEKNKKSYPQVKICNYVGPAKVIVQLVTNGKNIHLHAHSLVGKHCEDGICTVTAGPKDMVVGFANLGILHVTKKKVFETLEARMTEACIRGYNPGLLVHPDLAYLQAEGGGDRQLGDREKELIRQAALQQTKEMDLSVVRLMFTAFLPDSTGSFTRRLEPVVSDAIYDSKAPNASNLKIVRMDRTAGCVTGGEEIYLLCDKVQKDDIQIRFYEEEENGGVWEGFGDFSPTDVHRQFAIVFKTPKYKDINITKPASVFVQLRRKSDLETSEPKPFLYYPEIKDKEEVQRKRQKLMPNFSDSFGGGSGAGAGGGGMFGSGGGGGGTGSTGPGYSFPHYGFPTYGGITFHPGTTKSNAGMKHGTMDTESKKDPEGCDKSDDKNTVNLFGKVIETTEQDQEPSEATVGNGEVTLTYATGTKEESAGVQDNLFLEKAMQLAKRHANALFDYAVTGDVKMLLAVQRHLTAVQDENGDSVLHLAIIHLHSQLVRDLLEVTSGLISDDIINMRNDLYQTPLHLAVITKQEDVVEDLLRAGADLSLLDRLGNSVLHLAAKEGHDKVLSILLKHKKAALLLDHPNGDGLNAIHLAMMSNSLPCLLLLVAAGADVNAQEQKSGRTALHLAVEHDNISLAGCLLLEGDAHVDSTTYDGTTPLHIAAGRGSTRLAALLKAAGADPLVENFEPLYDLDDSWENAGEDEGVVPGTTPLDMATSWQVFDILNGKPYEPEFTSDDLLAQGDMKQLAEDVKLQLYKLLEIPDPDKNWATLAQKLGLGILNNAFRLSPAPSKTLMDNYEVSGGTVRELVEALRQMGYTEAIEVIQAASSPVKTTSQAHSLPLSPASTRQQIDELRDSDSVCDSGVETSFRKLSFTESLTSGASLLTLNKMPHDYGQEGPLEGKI

Usually AC50 stands for the midpoint of the concentration-response curve, whichever way the signal moves. In the case of `CCn1nc(C)c2c1C(=O)NCC(c1ccc(O)cc1)=N2`, the result in experiment [1], in experiment [2], in experiment [3], in experiment [4], in [5] and in experiment [6] was inactive. Besides, the molecule was classed as inactive in experiment [7], in experiment [8], in [9], in [10], in [11] and in experiment [12]. Also, the outcome in experiment [13] is “inactive”; with TIMP1, TIMP1 (gene 7076), “inactive”; in experiment [14], “inactive”; in experiment [15], “inactive”; in experiment [16], “inactive”; in experiment [18], “inactive”. For the same molecule, the call in experiment [19] was inactive. In addition, in experiment [17], the AC50 is 34.1 µM (active).

For `CCCCCCCC/C=C\CCCCCCCC(=O)OC[C@@H](O)[C@H]1OC[C@H](O)[C@H]1O`, the molecule was classed as inactive in experiment [1], in [2], in [3], in [4], in experiment [5] and in experiment [6]. The molecule was classed as inactive in [7], in experiment [8], in experiment [9], in experiment [10], in experiment [11] and in experiment [13]. Besides, the outcome with TIMP1, TIMP1 (gene 7076) was “inactive”; in experiment [14], “inactive”; in experiment [16] it was “inactive”; in experiment [17], “inactive”; in [18] it was “inactive”; in [19], “inactive”.

Turning to `CC(=O)c1ccccc1`, the molecule was classed as inactive in experiment [1], in experiment [2], in experiment [3], in experiment [4], in [5] and in experiment [6]. For the same molecule, the outcome in [7], in [8], in [9], in experiment [10], in experiment [11] and in experiment [13] was inactive. Moreover, the outcome with TIMP1, TIMP1 (gene 7076) was “inactive”; in experiment [14], “inactive”; in experiment [15], “inactive”; in [16] it was “inactive”; in experiment [17], “inactive”; in [18] it was “inactive”. In addition, the molecule was called inactive in experiment [19].

For the origin of these results see PubChem BioAssay (EPA / NIEHS).
